The source of these data is PubChem BioAssay.

Activity calls are given as the source filed them.

Experiment [1] is described as follows: small molecules captured by biotinylated probe aFSTL3 – biochemical, small-molecule microarray, fluorescence 635/667, stem cell growth factor project, primary screen (AID 1064).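 Note: measures binding of the biotinylated anti-FSTL3 antibody to printed compounds.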 Conditions: higher = more signal.
The nature of experiment [2]: binders from COS7 lysate, DM2A8 probe, primary screen, torsin A project, cell lysate, small-molecule microarray, fluorescence 635/667 (AID 1065). The conditions noted are these: higher = more signal, COS7 lysate expressing mutant human TOR1A.
Experiment [3] in a line: small molecules captured by biotinylated probe aFGF2 – biochemical, small-molecule microarray, fluorescence 635/667, stem cell growth factor project, primary screen (AID 1067).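 Note: measures binding of biotinylated aFGF2 protein to printed compounds on slides; z-score merges feature fluorescence and signal-to-noise across triplicate slides.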 Conditions: higher = more signal.
Experiment [4] can be described thus: small molecules captured by biotinylated probe aFGF10 – biochemical, small-molecule microarray, fluorescence 635/667, stem cell growth factor project, primary screen (AID 1071).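 Note: score merges 667 nm spot intensity and signal to noise from triplicate slides.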 The conditions noted are these: higher = more signal.
Experiment [5] addresses Neurogenic locus notch homolog protein 2 (Homo sapiens) (UniProt Q04721). The experiment is described as follows: small molecules binding Notch2 protein – biochemical, small-molecule microarray, 635 nm fluorescence, stem cell growth factors, primary screen (AID 1073). The conditions noted are these: higher = more signal.
The target in experiment [6] is Pro-neuregulin-1, membrane-bound isoform (Homo sapiens) (UniProt Q02297). The experiment is described as follows: small molecules binding neuregulin-1 protein – biochemical, small-molecule microarray, fluorescence 635/667, psychiatric disease protein project, primary screen (AID 1075).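 Note: score combines 667 nm spot fluorescence with signal to noise.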 The conditions noted are these: NRG1 binding, 635 nm fluorescence, higher = more signal.

Experiment [7] deals with Neuregulin-1 EGF-like domain. Briefly: small molecules binding NRG1 EGF domain – biochemical, small-molecule microarray, 635 nm fluorescence, primary screen (AID 1081).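 Note: binding of the protein to compounds printed on small-molecule microarray slides.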 Conditions: higher = more signal.
Experiment [8] in a line: FRG1 expression reporter modulators in myotubes – cell-based, C2C12 myotubes, firefly/Renilla luciferase, luminescence, FRG1 inhibition for FSHD, primary screen (AID 1084). The conditions noted are these: FRG1 promoter luciferase, higher = more signal, called active from +8 up or from −8 down.
Experiment [9] can be described thus: small molecules captured by biotinylated probe aFST – biochemical, small-molecule microarray, fluorescence 635/667, stem cell growth factor project, primary screen (AID 1086).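 Note: score merges 667 nm fluorescence with signal-to-noise of each printed compound spot.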 The conditions noted are these: higher = more signal.
Experiment [10] can be described thus: binders of probe aHhip on microarray, primary screen, stem cell growth factor project, biochemical, small-molecule microarray, fluorescence 635/667 (AID 1087).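 Note: score merges spot fluorescence at 667nm with spot signal to noise ratio.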 Conditions: higher = more signal.
The subject of experiment [11] is PRMT1 (protein arginine N-methyltransferase 1). Briefly: small molecules binding arginine methyltransferase PRMT1 – biochemical, small-molecule microarray, 635 nm fluorescence, primary screen (AID 1088).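 Note: binding of Prmt1 protein to compounds spotted on small-molecule microarray slides.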 Conditions: higher = more signal.
Experiment [12] can be described thus: growth effects on S. cerevisiae YJM789 – YJM789 clinical isolate, OD600, 24 h, basal, primary screen (AID 1089).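 Note: growth of clinical yeast isolate S. cerevisiae YJM 789 seeded 1000 cells per well; test concentration not given here.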 The conditions noted are these: higher = more signal, called active from +8 up or from −8 down.
A short description of experiment [13]: S. pombe growth modifiers, basal conditions – strain 972, OD600, 24 h, no modulator, primary screen (AID 1090).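 Note: basal condition with compound alone and no growth modifier present; test concentration not given here.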 Conditions: S. pombe 972 growth, higher = more signal, called active from +8 up or from −8 down.
Experiment [14] in a line: budding yeast growth modifiers under rapamycin – strain BY4716, OD600, 96 h, primary screen (AID 1091). Note: test concentration not given here. Conditions: S. cerevisiae BY4716 + rapamycin, higher = more signal, called active from +8 up or from −8 down.
The target in experiment [15] is Torsin-1A-interacting protein 2 (Homo sapiens) (UniProt Q8NFQ8). Briefly: small molecules binding lysate-expressed LULL1 – cell lysate, human LULL1 lysate, 635/667 nm fluorescence, primary screen (AID 1092).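 Note: probe is lysate of COS7 cells overexpressing human LULL1; score merges per-feature 667 nm fluorescence with signal-to-noise.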 Conditions: small-molecule microarray, hLULL1 lysate binding, 635 nm fluorescence; higher = more signal.
Experiment [16] is described as follows: optical density change of DRC41 E. coli – strain DRC41, OD650, 24 h, E. coli filamentation project, primary screen (AID 1093).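 Note: MC1000 strain lacking acrAB efflux and sulA so SOS filamentation is blocked; test concentration not given here.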 The conditions noted are these: E. coli DRC41 growth, higher = more signal, called active from +8 up or from −8 down.
Experiment [17] can be described thus: probe aLefty2 binding to arrayed compounds – biochemical, biotinylated probe, 635/667 nm fluorescence, primary screen (AID 1094).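 Note: score merges spot fluorescence near 667 nm with spot signal-to-noise ratio.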 Conditions: small-molecule microarray, higher = more signal.
The subject of experiment [18] is Noggin (protein binding on small-molecule microarray). Briefly: small molecules binding Noggin protein – biochemical, 635/667 nm fluorescence, primary screen (AID 1095).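 Note: score merges 667 nm feature fluorescence with signal to noise over triplicate slides.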 The conditions noted are these: 635 nm fluorescence, higher = more signal.
Experiment [19] addresses Neurogenic locus notch homolog protein 3 (Homo sapiens) (UniProt Q9UM47). Briefly: small molecules binding NOTCH3 protein – biochemical, 635/667 nm fluorescence, primary screen (AID 1096). The conditions noted are these: small-molecule microarray, 635 nm fluorescence, higher = more signal.
The nature of experiment [20]: probe aEGFR binding to arrayed compounds – biochemical, biotinylated probe, 635/667 nm fluorescence, primary screen (AID 1097).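 Note: probe is a biotinylated anti-EGFR antibody binding compounds printed on slides; score combines fluorescence near 667 nm and signal to noise of each spot.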 The conditions noted are these: small-molecule microarray, higher = more signal.

Chain of Torsin-1A-interacting protein 2 (Homo sapiens) (Q8NFQ8 whole entry, looked up): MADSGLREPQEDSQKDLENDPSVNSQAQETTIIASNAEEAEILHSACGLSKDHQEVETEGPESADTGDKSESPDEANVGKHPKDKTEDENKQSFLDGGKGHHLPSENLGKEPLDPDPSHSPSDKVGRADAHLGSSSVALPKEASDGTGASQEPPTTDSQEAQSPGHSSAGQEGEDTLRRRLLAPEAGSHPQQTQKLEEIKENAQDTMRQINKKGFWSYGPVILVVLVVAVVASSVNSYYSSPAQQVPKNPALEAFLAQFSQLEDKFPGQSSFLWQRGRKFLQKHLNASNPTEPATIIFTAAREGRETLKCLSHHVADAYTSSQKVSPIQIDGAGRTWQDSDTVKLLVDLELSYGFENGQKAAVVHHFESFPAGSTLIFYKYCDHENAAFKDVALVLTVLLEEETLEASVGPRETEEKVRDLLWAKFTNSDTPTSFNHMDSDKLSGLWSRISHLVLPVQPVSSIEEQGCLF
Chain of Neurogenic locus notch homolog protein 3 (Homo sapiens) (Q9UM47 whole entry, looked up): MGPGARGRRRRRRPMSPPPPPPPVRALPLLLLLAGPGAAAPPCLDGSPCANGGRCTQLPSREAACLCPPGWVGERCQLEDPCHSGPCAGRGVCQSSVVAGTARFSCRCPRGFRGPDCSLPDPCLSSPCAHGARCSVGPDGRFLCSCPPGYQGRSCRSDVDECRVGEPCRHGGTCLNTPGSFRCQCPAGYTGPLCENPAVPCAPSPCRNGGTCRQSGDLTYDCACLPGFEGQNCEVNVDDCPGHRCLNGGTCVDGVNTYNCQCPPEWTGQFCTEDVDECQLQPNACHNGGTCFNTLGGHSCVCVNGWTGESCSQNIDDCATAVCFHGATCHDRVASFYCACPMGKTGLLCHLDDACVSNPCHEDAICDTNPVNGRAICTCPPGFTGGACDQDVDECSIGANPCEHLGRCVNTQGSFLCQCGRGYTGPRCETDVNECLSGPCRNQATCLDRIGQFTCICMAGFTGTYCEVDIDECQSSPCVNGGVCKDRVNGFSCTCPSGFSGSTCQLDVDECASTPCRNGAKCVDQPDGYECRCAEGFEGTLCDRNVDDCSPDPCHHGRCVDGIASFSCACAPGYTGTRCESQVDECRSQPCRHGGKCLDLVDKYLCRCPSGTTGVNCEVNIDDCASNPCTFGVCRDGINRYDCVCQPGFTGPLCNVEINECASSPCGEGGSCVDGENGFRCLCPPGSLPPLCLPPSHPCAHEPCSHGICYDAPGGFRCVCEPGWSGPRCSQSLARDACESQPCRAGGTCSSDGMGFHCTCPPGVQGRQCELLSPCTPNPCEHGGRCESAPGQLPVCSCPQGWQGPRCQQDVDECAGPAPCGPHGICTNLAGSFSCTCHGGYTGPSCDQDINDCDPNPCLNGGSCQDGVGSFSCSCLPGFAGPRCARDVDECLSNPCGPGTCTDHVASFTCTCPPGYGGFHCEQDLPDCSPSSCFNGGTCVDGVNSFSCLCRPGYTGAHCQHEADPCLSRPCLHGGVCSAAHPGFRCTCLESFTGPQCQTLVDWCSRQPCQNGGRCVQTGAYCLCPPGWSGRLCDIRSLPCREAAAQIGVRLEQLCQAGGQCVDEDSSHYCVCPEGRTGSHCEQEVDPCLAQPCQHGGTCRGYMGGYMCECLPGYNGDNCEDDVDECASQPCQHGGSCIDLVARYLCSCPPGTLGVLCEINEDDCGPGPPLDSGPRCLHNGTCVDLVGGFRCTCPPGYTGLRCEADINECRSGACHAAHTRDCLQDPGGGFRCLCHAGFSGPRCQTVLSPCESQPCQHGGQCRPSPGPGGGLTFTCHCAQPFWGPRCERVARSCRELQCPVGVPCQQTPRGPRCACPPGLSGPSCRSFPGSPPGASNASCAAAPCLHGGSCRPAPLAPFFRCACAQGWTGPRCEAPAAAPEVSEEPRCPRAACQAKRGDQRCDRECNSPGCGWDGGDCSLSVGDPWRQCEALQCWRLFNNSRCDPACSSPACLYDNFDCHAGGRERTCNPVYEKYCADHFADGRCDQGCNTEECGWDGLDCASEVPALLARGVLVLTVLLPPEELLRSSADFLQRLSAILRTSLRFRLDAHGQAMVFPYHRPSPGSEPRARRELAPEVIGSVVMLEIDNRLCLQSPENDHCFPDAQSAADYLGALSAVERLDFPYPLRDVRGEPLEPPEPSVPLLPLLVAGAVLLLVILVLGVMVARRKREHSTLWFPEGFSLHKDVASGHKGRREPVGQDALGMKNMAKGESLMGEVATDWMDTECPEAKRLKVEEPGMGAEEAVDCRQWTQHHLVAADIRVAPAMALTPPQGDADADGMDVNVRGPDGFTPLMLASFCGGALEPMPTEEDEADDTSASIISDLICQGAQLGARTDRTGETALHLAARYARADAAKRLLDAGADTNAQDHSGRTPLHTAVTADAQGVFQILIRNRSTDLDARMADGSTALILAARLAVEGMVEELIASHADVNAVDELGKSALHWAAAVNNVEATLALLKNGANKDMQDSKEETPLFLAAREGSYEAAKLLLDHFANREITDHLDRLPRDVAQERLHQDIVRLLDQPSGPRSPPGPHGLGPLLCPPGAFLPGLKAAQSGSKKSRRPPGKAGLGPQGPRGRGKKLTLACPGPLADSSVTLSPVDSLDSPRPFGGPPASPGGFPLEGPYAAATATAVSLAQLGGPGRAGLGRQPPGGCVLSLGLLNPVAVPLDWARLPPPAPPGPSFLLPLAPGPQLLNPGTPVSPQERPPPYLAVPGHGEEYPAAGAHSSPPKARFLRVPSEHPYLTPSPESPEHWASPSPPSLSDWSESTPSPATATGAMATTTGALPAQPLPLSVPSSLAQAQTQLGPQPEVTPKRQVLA
Chain of Pro-neuregulin-1, membrane-bound isoform (Homo sapiens) (Q02297 whole entry, looked up, canonical isoform): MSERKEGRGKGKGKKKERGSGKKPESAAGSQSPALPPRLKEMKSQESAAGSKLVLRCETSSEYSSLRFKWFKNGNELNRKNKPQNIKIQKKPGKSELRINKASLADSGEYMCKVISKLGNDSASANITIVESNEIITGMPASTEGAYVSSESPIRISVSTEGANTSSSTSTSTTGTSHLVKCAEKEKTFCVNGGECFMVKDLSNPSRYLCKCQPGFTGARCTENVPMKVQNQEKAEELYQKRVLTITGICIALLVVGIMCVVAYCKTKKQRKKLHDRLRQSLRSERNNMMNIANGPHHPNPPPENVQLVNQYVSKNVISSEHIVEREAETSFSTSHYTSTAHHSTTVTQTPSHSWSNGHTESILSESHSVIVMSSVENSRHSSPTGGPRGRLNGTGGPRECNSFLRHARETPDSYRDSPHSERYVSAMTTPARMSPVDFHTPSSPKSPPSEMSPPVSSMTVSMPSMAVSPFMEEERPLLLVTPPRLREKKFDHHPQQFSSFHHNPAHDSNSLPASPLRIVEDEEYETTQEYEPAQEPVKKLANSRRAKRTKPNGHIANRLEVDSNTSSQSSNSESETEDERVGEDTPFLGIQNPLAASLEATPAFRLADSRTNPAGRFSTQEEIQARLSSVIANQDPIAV

In the case of `O=C(NCCN1CCOCC1)[C@@H]1c2ccccc2C(=O)N(Cc2ccccc2)[C@H]1c1ccc(CO)cc1`, the composite z-score is 0.39 in experiment [1]; -0.334 in experiment [2]; -0.175 in experiment [3]; -0.961 in experiment [4]; -0.913 in experiment [5]; 1.77 in [6]. The composite z-score is 1.1 in [7]; -0.0557 in experiment [9]; -0.312 in [10]; -0.845 in experiment [11]; 0.0893 in experiment [15]; -0.129 in experiment [17]. In addition, the values for the composite z-score in experiment [18], in experiment [19] and in experiment [20] were 0.278, -0.036 and -0.204, respectively. Besides, the z-score was -0.508 (inactive) in [8]; -0.0009 (inactive) in experiment [12]; 0.253 (inactive) in [13]; -0.412 (inactive) in experiment [14]; 0.311 (inactive) in experiment [16].
As for `COCCOC(=O)N1C(=O)[C@@]2(c3cc(C#CCC(C(=O)OC)C(=O)OC)ccc31)[C@H](C(=O)NC[C@H](O)c1ccccc1)[C@H]1C(=O)O[C@H](c3ccccc3)[C@H](c3ccccc3)N1[C@@H]2c1ccc(OCCO)cc1`, the composite z-score in experiment [1] is -0.341; in experiment [2], 0.0051; in experiment [3], -0.113; in experiment [4], 0.245; in experiment [5], 0.917; in experiment [6], 0.161. Also, the composite z-score in experiment [7] was 1.23; in experiment [9], 0.5; in experiment [10], -0.0994; in experiment [11], 1.56; in experiment [15], 2.08; in experiment [17], -0.109. For the same molecule, the results for the composite z-score in experiment [18], in experiment [19] and in experiment [20] were 1.69, 1.04 and 0.0097, respectively. Moreover, the z-score in [8] is 0.856 (inactive); in experiment [12] it was 2.22 (inactive); in experiment [13] it was 2.7 (inactive); in experiment [14], 7 (inactive); in experiment [16], 0.6 (inactive).
`O=C1OCCC=C[C@H]2OC34C=CCN(c5ccc(Cl)cc5)C(=O)[C@H]3N(CCCCCCO)C(=O)[C@@H]4C12` (stereo not given in full): the composite z-score in experiment [1] was 0.43; in experiment [2], -0.0789; in experiment [3], -0.116; in experiment [4], -0.683; in experiment [5], -0.879; in experiment [6], -0.221. The composite z-score in experiment [7] is 1.24; in experiment [9], -0.257; in experiment [10], -0.226; in experiment [11] it was 0.117; in experiment [15], 0.455; in experiment [17], -0.139. The composite z-score in experiment [18] was -0.979; in experiment [19], -0.379; in [20], -0.191. In addition, the z-score is 0.45 (inactive) in experiment [8]; 0.115 (inactive) in experiment [12]; -1.1 (inactive) in experiment [13]; -0.337 (inactive) in experiment [14]; 1.78 (inactive) in experiment [16].
For the molecule `C=C[C@H](C)[C@H](OC(=O)Nc1ccc(OC)cc1)c1ccc(OCCO)cc1`, the composite z-score was 0.284 in experiment [1]; -0.294 in experiment [2]; -0.181 in experiment [3]; -1.65 in experiment [4]; -1.34 in experiment [5]; -0.154 in experiment [6]. Moreover, the composite z-score in experiment [7] is 0.834; in [9] it was -0.635; in experiment [10], -0.0173; in experiment [11] it was -0.173; in experiment [15], 0.038; in experiment [17], -0.129. The composite z-score in experiment [18] is -1.14; in experiment [19] it was -0.36; in [20] it was -0.216. Moreover, the z-score is 3.14 (inactive) in experiment [8]; 0.164 (inactive) in experiment [12]; -2.2 (inactive) in experiment [13]; -1.43 (inactive) in [14]; 2.01 (inactive) in experiment [16].
As to `COC(=O)C(CC#Cc1ccc2c(c1)[C@]1(C(=O)N2)[C@H](C(=O)Nc2nc3ccccc3s2)[C@H]2C(=O)O[C@H](c3ccccc3)[C@H](c3ccccc3)N2[C@@H]1c1ccc(OCCO)cc1)C(=O)OC`, the composite z-score in experiment [1] was 0.156; in [2], 0.444; in [3], -0.0036; in [4], 1.05; in [5], 1.4; in [6], 1.87. The composite z-score in [7] was 1.24; in [9], 0.846; in experiment [10] it was -0.137; in experiment [11], 1.55; in experiment [15] it was 3.18; in [17], 0.0973. Besides, the composite z-score in experiment [18] was 1.59; in experiment [19] it was 1.08; in experiment [20] it was 0.0766. Also, the z-score in experiment [8] is 1.9 (inactive); in [12] it was -0.442 (inactive); in experiment [13], -0.144 (inactive); in experiment [14], 1.37 (inactive); in experiment [16], 2.96 (inactive).
